# Results taken from PubChem BioAssay (NCATS).
# Active and inactive are the calls of the source. No stated cut-off is given here; in the data, active means potency below about 10 µM; inactive means the rest.
# Target: Lysosomal acid glucosylceramidase (Homo sapiens) (UniProt P04062)
# Assay: Glucocerebrosidase-p2 (AID 348)
# Conditions: purified GBA, blue fluorogenic substrate, 40 min
# From the text: Beta-glucocerebrosidase catalyzes the hydrolysis of beta-glucocerebroside to glucose and ceramide. The inherited deficiency of beta-glucocerebrosidase results in Gaucher disease, which is characterized by a wide variety of symptoms including hepatosplenomegaly, anemia, thrombocytopenia, bony lesions and bone marrow infiltration with characteristic storage cells, known as Gaucher cells. There are also forms of the disorder affecting the central nervous system. Patients with the same genotypes can manifest with diverse clinical presentations and it is believed that improper folding and trafficking of beta-glucocerbrosidase may contribute to the phenotypes observed.
# Low molecular weight molecules, acting as chaperones, may potentially restore trafficking of misfolded beta-glucocerebrosidase from the endoplasmic reticulum to the lysosomes, thereby enhancing functional lysosomal beta-glucocerebrosidase activity.
# Using normal beta-glucocerebrosidase, an assay was developed to screen for small molecule inhibitors that could potentially act as molecular chaperones on the mutant forms [developed with NIH investigator Dr. Ellen Sidransky#s laboratory]. Two pro-fluorescent substrates were chosen for two screens against a small molecule library. One beta-glucocerebrosidase assay used Resorufin beta-D-Glucopyranoside (Marker Gene Technology Inc.), generating a red fluorescent product. The second assay used […] fluorescent product. The Km for the Resorufin beta-D-Glucopyranoside and Fluorescein di-beta-D-Glucopyranoside were determined to be 71.2 uM and 855 uM, respectively. The IC50 values of Conduritol B Epoxide, a known glucocerebrosidase inhibitor, were determined to be 87.5 uM and 117 uM, respectively. The use of two difference pro-fluorescent substrates in the screens helped to eliminate false positives. All compounds were screened in a titration series resulting in AC50s (e.g., IC50s or EC50s). Data normalization and AC50 calculations were accomplished using GeneData software.
# NCGC Assay Protocol Summary
# Both enzyme and substrate were diluted in buffer composed of 50mM citric acid/KH2PO4, 10mM sodium taurocholate and 0.01% tween-20 at pH 5.9. The final concentration of the enzyme was 0.2 nM in both assays. The compound library was titrated in 7 to 15 concentrations for the primary screens with a final concentration ranging from 0.6 nM to 50 uM. This particular assay protocol is for the "blue" substrate, and it was performed in 1536-well plate format as follows:
# Blue fluorescence substrate assay:
# 1 uL substrate (final concentration of 80 uM)
# Incubate at room temperature (RT) for 40 minutes
# 3 uL stop solution (1 M NaOH and 1 M glycine in water)
# Read the plate in Viewlux plate reader (Ex=365(10) and Em=440(10)).
# Potency means the concentration at half of the fitted maximal effect.
# Chain of Lysosomal acid glucosylceramidase (Homo sapiens) (P04062 whole entry, looked up): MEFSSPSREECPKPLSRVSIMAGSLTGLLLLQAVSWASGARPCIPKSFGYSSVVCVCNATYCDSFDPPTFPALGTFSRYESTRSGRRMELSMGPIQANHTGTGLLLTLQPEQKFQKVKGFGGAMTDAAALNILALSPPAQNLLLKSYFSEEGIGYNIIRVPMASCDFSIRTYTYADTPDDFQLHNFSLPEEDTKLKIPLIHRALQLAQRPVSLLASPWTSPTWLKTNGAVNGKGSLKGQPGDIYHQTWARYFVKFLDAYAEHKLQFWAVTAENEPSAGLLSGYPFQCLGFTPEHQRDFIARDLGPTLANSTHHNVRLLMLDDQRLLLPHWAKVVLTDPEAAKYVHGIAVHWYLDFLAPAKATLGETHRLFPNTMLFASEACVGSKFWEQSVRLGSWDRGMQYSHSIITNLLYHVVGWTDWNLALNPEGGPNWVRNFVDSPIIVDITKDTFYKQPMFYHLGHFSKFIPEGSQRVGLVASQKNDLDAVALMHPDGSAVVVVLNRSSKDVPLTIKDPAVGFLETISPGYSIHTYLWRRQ
row,SMILES,Potency
1,COc1ncc2nc(-c3cn(C)c4ccccc34)c(=O)n(C)c2n1,> 11.4 µM (inactive)
2,c1cn(-c2cc(-c3ccc4c(c3)OCO4)ncn2)cn1,> 11.4 µM (inactive)
3,CCNc1ncc2nc(-c3ccccc3)c(=O)n(CCc3ccccc3)c2n1,> 11.4 µM (inactive)
4,Cc1cccc(CNc2ccnc(-c3cccc(C#N)c3)n2)c1,> 11.4 µM (inactive)
5,CS(=O)(=O)Nc1cccc(-c2nccc(NCc3cccs3)n2)c1,> 11.4 µM (inactive)
6,COc1ccccc1CNc1nc(-c2cccc(C#N)c2)nc2ccccc12,> 11.4 µM (inactive)
7,CCNc1ncc2nc(-c3cn(C)c4ccccc34)c(=O)n(C[C@H]3CCCO3)c2n1,> 11.4 µM (inactive)
8,Cn1cccc1C(=O)N1CCC[C@@]2(CCN(Cc3nccs3)C2)C1,> 11.4 µM (inactive)
9,Cc1noc(C)c1C(=O)N1CCC2(CCCN(c3ncccn3)C2)CC1,> 11.4 µM (inactive)
10,O=S(=O)(c1ccccc1)N1CCC[C@@]2(CCN(c3cccc(-c4ccccc4)c3)C2)C1,> 11.4 µM (inactive)
11,c1ccc(CNc2ncncc2-c2ccoc2)cc1,> 11.4 µM (inactive)
12,Cc1noc(C)c1-c1ccc2ncnc(NCCN3CCOCC3)c2c1,> 11.4 µM (inactive)
13,COCCn1c(=O)c(-c2cccs2)nc2cnc(Oc3cccc(Cl)c3)nc21,> 11.4 µM (inactive)
14,CN(C)C(=O)c1ccc(-c2nc(N(C)Cc3ccco3)c3ccccc3n2)cc1,> 11.4 µM (inactive)
15,O=C(c1cc(C(F)(F)F)cc(C(F)(F)F)c1)N1CCC2(CC1)CN(Cc1ccccc1)C2,> 11.4 µM (inactive)
16,O=C(c1ccncc1)N1CCC2(CCN(Cc3ccccc3)CC2)CC1,> 11.4 µM (inactive)
17,O=C(c1ccncc1)N1CCC[C@@]2(CCN(Cc3cc(C(F)(F)F)cc(C(F)(F)F)c3)C2)C1,> 11.4 µM (inactive)
18,O=c1c(-c2cccc(F)c2)nc2cncnc2n1Cc1ccccc1Cl,> 11.4 µM (inactive)
19,O=C(Nc1ccccc1)N1CC2(CCN(C(=O)c3cnccn3)CC2)C1,> 11.4 µM (inactive)
20,COc1ccccc1CNc1ncncc1-c1ccc(C(=O)N(C)C)cc1,> 11.4 µM (inactive)

row,SMILES,Potency
1,O=C(c1cnccn1)N1CCC2(CC1)CCN(c1ncccn1)CC2,> 11.4 µM (inactive)
2,COc1ccc(-n2c(=O)c(C)nc3cnc(Nc4ccccc4)nc32)cc1,> 11.4 µM (inactive)
3,COc1ccccc1-c1ccc2ncnc(NCCNC(C)=O)c2c1,> 11.4 µM (inactive)
4,CS(=O)(=O)N1CCC2(CCCN(C(=O)Nc3cccc(F)c3)C2)CC1,> 11.4 µM (inactive)
5,Cc1cnc(CNc2ccnc(-c3cccc(NS(C)(=O)=O)c3)n2)cn1,> 11.4 µM (inactive)
6,CN1CCN(c2ncc3nc(-c4ccc(Cl)cc4)c(=O)n(CCC#N)c3n2)CC1,> 11.4 µM (inactive)
7,COCCn1c(=O)c(-c2cn(C)c3ccccc23)nc2cncnc21,> 11.4 µM (inactive)
8,COc1ccc(CNc2nc(-c3ccc(N(C)C)cc3)nc3ccccc23)c(OC)c1,> 11.4 µM (inactive)
9,COCCn1c(=O)c(-c2cc(F)cc(F)c2)nc2cnc(Nc3cccc(OC)c3)nc21,> 11.4 µM (inactive)
10,O=C(c1ccco1)N1CCC[C@@]2(CCN(C(c3ccccc3)c3ccccc3)C2)C1,> 11.4 µM (inactive)
11,CCNc1ncc2nc(-c3cc(F)cc(F)c3)c(=O)n(C3CC3)c2n1,> 11.4 µM (inactive)
12,c1ccc(C(c2ccccc2)N2CC3(CCNCC3)C2)cc1,> 11.4 µM (inactive)
13,CC(=O)NCCNc1nc(-c2c(C)noc2C)nc2ccccc12,> 11.4 µM (inactive)
14,COc1ccc2[nH]cc(CCNc3nc(-c4ccc(N(C)C)cc4)nc4ccccc34)c2c1,0.554 µM (active)
15,O=C(Nc1cccc(F)c1)N1CC2(CCN(C(=O)c3cccc(F)c3)CC2)C1,> 11.4 µM (inactive)
16,COc1ncc2ncc(=O)n(CCC#N)c2n1,> 11.4 µM (inactive)
17,COc1ccc(-c2nc3cnc(N4CCN(C)CC4)nc3n(C3CC3)c2=O)cc1,> 11.4 µM (inactive)
18,O=C(c1csnn1)N1CCC2(CC1)CCN(c1ccccn1)CC2,> 11.4 µM (inactive)
19,N#Cc1ccc(CN2CCCC3(CCNCC3)C2)cc1,> 11.4 µM (inactive)
20,COc1ccc(-n2c(=O)c(CCc3ccccc3)nc3cnc(N(C)C)nc32)cc1,> 11.4 µM (inactive)
